Experimental findings from PubChem BioAssay (NCATS) are described below.

Activity calls are given as the source filed them. A call without a number means that no potency is given here. Calls follow the shape of the dose curve; as a rule, active = well fitted curve in the direction sought with a large enough effect; inconclusive = small, poorly fitted or top-dose-only effect, or another doubt; inactive = no such curve, though single readings can be large; an effect the other way counts as inactive or inconclusive.

Sequence of Alpha-galactosidase (Coffea arabica) (Q42656 whole entry, looked up): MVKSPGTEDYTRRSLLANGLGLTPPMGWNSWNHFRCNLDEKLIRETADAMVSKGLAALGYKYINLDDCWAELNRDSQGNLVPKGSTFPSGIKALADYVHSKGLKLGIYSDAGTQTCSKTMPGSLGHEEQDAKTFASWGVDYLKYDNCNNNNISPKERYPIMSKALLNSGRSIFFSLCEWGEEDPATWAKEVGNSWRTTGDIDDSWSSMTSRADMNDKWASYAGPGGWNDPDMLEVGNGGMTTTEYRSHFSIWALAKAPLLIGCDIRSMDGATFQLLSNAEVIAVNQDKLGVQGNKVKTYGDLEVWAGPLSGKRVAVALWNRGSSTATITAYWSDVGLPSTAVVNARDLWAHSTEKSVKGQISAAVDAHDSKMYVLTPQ

The target of one experiment is Alpha-galactosidase (Coffea arabica) (UniProt Q42656). The experiment in a line: Counterscreen for Glucocerebrosidase Inhibitors: qHTS Assay for Coffee Bean alpha-Galactosidase at pH 4.5 (AID 957). The conditions noted are these: purified coffee bean alpha-galactosidase, fluorogenic substrate; series mostly up to 76.9 µM. The method, boiled down:
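Quantitative HTS of compounds (0.7 nM to 77 uM) against coffee bean alpha-galactosidase at pH 4.5, measuring 4-methylumbelliferone fluorescence released from 80 uM substrate.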
On the technique in general: The purpose of a counterscreen is to sort out artefacts and off-target activity.
As for `NS(=O)(=O)Cc1noc2ccccc12`, the outcome was inactive.
Take `NC[C@H](O)c1ccc(O)c(O)c1`: the call was inactive.
For `CN1CCN(CCCN2c3ccccc3Sc3ccc(C(F)(F)F)cc32)CC1`, the result was inactive.
The same measure, in the same setting: as for `NS(=O)(=O)c1cc2c(cc1Cl)NC=NS2(=O)=O`, the entry is “inactive”; as for `CCn1cc(C(=O)O)c(=O)c2ccc(C)nc21`, “inactive”; as for `CN(C)CCC=C1c2ccccc2C=Cc2ccccc21`, “inactive”.
With `CCCCc1oc2ccccc2c1C(=O)c1cc(I)c(OCCN(CC)CC)c(I)c1`, the compound was called inactive.
Take `CN(C)CCC[C@@]1(c2ccc(F)cc2)OCc2cc(C#N)ccc21`: the result was inactive.
On the same count and under the same terms, the result for `O=NN(CCCl)C(=O)NCCCl` reads “inactive”; that for `CN1C[C@H](CNC(=O)OCc2ccccc2)C[C@@H]2c3cccc4c3c(cn4C)C[C@H]21`, “inactive”; that for `COc1ccc(Cc2nccc3cc(OC)c(OC)cc23)cc1OC`, “inactive”.

Tested on in a further experiment: not listed separately
The experiment in a line: MultiTox-Fluor Cytotoxicity Assay - LYMP1-003 - Dead Cells (AID 961). Also: potency is read from the fitted curve at half-maximal effect; nearly all actives have a fitted effect of over 70% in size. The conditions noted are these: LYMP1-003 lymphoblastoid cells, dead-cell protease fluorescence; series mostly up to 92.2 µM. The method, boiled down: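 Dead-cell protease release, detected as bis-AAF-R110 fluorescence at 485/520 nm, was measured in LYMP1-003 cells after 16 h compound treatment at 37 C. AC50 values came from Hill-modeled qHTS curves normalized to DMSO (0%) and 15 uM tetraoctylammonium bromide (100%).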
With `COc1cc2c(c(OC)c1OC)-c1ccc(OC)c(=O)cc1[C@@H](NC(C)=O)CC2`, the Potency is 0.631 µM (active).
The same measure, in the same setting: the result for `CC1=C(/C=C/C(C)=C/C=C/C(C)=C/C(=O)Nc2ccc(O)cc2)C(C)(C)CCC1` reads 39.8 µM (active); that for `CC/C(=C(\c1ccccc1)c1ccc(OCCN(C)C)cc1)c1ccccc1`, 39.8 µM (active).
